# Out of some 420,000 compounds screened, about 64,000 (15%) were called active. Roughly 27% stayed inconclusive and do not appear here. The call rests on the fitted dose curve; in most records, active means well fitted inhibition curve with a large enough effect; inconclusive means small, poorly fitted or top-dose-only effect; inactive means flat fitted curve, though single readings scatter. These entries were drawn from the full list.
# Test: qHTS for Inhibitors of human tyrosyl-DNA phosphodiesterase 1 (TDP1): qHTS in cells in absence of CPT; further: nearly all actives have a fitted effect of over 55% in size
# Conditions: DT40 Tdp1-/- hTDP1 cells, no CPT, ATP luminescence, 48 h; activity change, negative = growth inhibition: at 46.2 µM (top of the series)
# Procedure, shortened: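 Growth of hTDP1-complemented DT40 Tdp1-knockout cells is measured by ATP luminescence after at least 48 hr compound exposure at 37 °C, with DMSO substituting for the 20 nM CPT used in the parallel screen.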
# On the % scale 0 is the no-effect control and ±100 the full control effect; potency means the concentration at half of the fitted maximal effect.
Compound,Potency,"activity change, negative = growth inhibition"
Cc1cccc(C=CC(=O)c2ccc(Cl)cc2)c1,13 µM (active),–
O=C(O[C@@H]1[C@H](Cc2ccccc2)NS(=O)(=O)[C@H]2C[C@@H]3C=C[C@]12O3)c1ccccc1Br,16.4 µM (active),–
O=C(NCCN1CCOC1=O)C1CCC(=O)N(CCc2ccc(Cl)cc2)C1 (configuration not stated),–,2.23% (inactive)
COc1ccc(-c2cc(=O)oc3cc(OC(C)C(=O)NCC4CCC(C(=O)O)CC4)ccc23)cc1 (configuration not stated),–,-16.3% (inactive)
COC(=O)C[C@@H]1C=C[C@@H](NC(=O)c2ccc3c(c2)OCO3)[C@@H](CO)O1,–,-10.5% (inactive)
Fc1ccc(-c2ccc(-c3nn4c(-c5ccco5)nnc4s3)o2)cc1,–,-28.6% (inactive)
COc1cccc(NC(=O)CSc2nnc(Cc3ccc(OC)c(OC)c3)o2)c1,–,-0.112% (inactive)
COc1ccc(CCNC(=O)COc2cc(C)cc3oc(=O)c(C)c(C)c23)cc1OC,–,-14.7% (inactive)
Cc1ccc(S(=O)(=O)CCC(=O)OCC(=O)N(C)Cc2ccccc2)cc1,–,-3.82% (inactive)
CCc1nnc(NS(=O)(=O)c2ccc(NC(=S)NC(=O)/C=C/c3cccs3)cc2)s1,–,4.4% (inactive)
O=C1c2oc3ccccc3c(=O)c2C(c2cccc(O)c2)N1c1ccccn1 (configuration not stated),20.6 µM (active),–
Nc1nc2c(ncn2[C@@H]2O[C@H](CNCc3ccc(OCCCN4CCOCC4)cc3)[C@@H](O)[C@H]2O)c(=O)[nH]1,–,-1.01% (inactive)
COc1cccc(C(CC(=O)NCCN2CCOCC2)NS(=O)(=O)c2ccc(C)cc2)c1OC (configuration not stated),–,10.7% (inactive)
COc1cc(OC)c2c(c1Cl)OC1(C2=O)C(O)=CC(=O)CC1C (configuration not stated),–,-6.94% (inactive)
CCOC(=O)c1ccc(COC(=O)c2cc(=O)[nH]c3ccccc23)o1,–,5.73% (inactive)
CSc1sc(C(=O)NNC(=O)c2ccc(Cl)cc2)c2c1C=CCC2,–,-20.5% (inactive)
Cc1noc(C)c1COC(=O)Cn1c(C)nc2ccccc21,–,-5.16% (inactive)
COc1ccc(-n2c(-c3ccc(OC)c(OC)c3)n[nH]c2=S)cc1,–,1.09% (inactive)
COc1cc(C(=O)NCc2nnc(SCC(=O)Nc3nc4ccc(C)cc4s3)o2)cc(OC)c1OC,4.61 µM (active),–
COc1cc(N=Cc2c(O)c3ccccc3oc2=O)c(OC)cc1Cl,–,-26.2% (inactive)
CCc1ccc(NC(=O)Cn2nc(C)c([N+](=O)[O-])c2C)cc1,–,-5.71% (inactive)
CN(c1ccccc1)S(=O)(=O)c1ccc(C(=O)N2CCN(c3ccccc3Cl)CC2)cc1,20.6 µM (active),–
Cc1nn(C)cc1N1C(=O)c2cccc3c(N)ccc(c23)C1=O,–,-21.5% (inactive)
CC1CN(C(=O)CCC(=O)NCc2cccnc2)c2ccccc2O1 (configuration not stated),–,-9.83% (inactive)

Compound,Potency,"activity change, negative = growth inhibition"
CCN1CCN(C(=O)C2CCCN(S(=O)(=O)c3ccc(OC)c(OC)c3)C2)CC1 (configuration not stated),–,-26.3% (inactive)
C=CCN1CCN(C(=O)CCCc2ccccc2)CC1,–,3.73% (inactive)
Cn1c(=O)c2c(nc(NCCc3ccccc3)n2Cc2ccccc2)n(C)c1=O,4.11 µM (active),–
O=C(Cc1ccc([N+](=O)[O-])cc1)N/N=C/c1ccco1,–,11.1% (inactive)
Cn1cc(S(=O)(=O)N2CCN(c3ccc(F)cc3)CC2)c(=O)n(C)c1=O,–,-26.6% (inactive)
CC(=O)Nc1ccc(NC(=S)NC(=O)/C=C/c2ccccc2)cc1,–,-20.6% (inactive)
CCOc1ccccc1Nc1ccc(C(=O)O)cc1[N+](=O)[O-],–,8.42% (inactive)
C/C(=N\NC(=O)COc1c(C)cccc1C)c1cccs1,–,-27.7% (inactive)
CC(C)(C)c1csc(NC2=NS(=O)(=O)c3ccccc32)n1,–,-10.8% (inactive)
COc1ccc(/C(O)=C2/C(=O)C(=O)N(CC3CCCO3)C2c2ccc(OC)c(OC)c2)cc1 (configuration not stated),–,5.95% (inactive)
O=C(NCCc1ccccc1)C(=O)NCC(c1ccco1)S(=O)(=O)c1ccccc1 (configuration not stated),–,-56.5% (inactive)
O=C(Nc1ccccc1Cl)Nn1cnnc1,–,2.76% (inactive)
Cc1ccc(C(=O)O)cc1-c1ccc(/C=C2\SC(=O)N(CC(=O)Nc3ccc4c(c3)OCO4)C2=O)o1,–,-0.216% (inactive)
O=C(CN1CCCSc2ccccc21)N1CCN(S(=O)(=O)c2cccc(F)c2)CC1,7.31 µM (active),–
COc1ccc(C(=O)COC(=O)c2ccc([N+](=O)[O-])s2)cc1OC,–,-8.4% (inactive)
Clc1ccc(CSc2nnc([C@@H]3CCCN3)o2)cc1,–,-17% (inactive)
CCCC1OC23CCCCC2C(C#N)(C#N)C1(C#N)C(=N)O3 (configuration not stated),5.8 µM (active),–
CN(Cc1ccccc1)Cc1ccccc1F,–,-26.3% (inactive)
CC1=C(C)CC(C(=O)NC(C)CCc2ccccc2)C(C(=O)O)C1 (configuration not stated),–,-0.273% (inactive)
CC(CC(=O)O)C(=O)c1ccc(Cl)c([N+](=O)[O-])c1 (configuration not stated),–,-3.74% (inactive)
Cc1ccccc1-c1nc(SCC(=O)N(C)c2ccccc2)c2c(=O)n(C)c(=O)n(C)c2n1,9.2 µM (active),–
O=C1CCC/C=C\C[C@@H](CC(=O)N(CCO)Cc2ccccc2)C(=O)NCCO1,–,-2.52% (inactive)
O=C(c1[nH]ncc1-c1ccc(Cl)cc1)C1CO1 (configuration not stated),4.61 µM (active),–

# Source: PubChem BioAssay AID686978 (National Center for Advancing Translational Sciences (NCATS), 2013)
